Data published in PubChem BioAssay (NCATS).
Values joined by “and” are separate entries in the source; they are usually repeats but may differ in a detail not shown here. Equal values may be shown once. Inconclusive results are not listed. A number with no mark means an inactive call. Active and inactive are the calls of the source. Calls come from the whole dose curve; as a rule, active = well fitted curve in the direction sought with a large enough effect; inconclusive = small, poorly fitted or top-dose-only effect, or another doubt; inactive = no such curve, though single readings can be large; an effect the other way counts as inactive or inconclusive.

How the values were obtained:
[1] = Viability qHTS for spleen associated tyrosine kinase inhibitor (SYKi) drug resistant MV4-11 cells (AID 1963824); note: nearly all actives have a fitted effect of over 35% in size
Method in brief: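 SYK inhibitor-resistant MV4-11 AML cells, 500 per well, added to predispensed compounds and incubated 72 hr at 37 C, 5% CO2. Viability measured by CellTiter-Glo luminescence after 10 min at room temperature.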

[2] = Cellular viability qHTS for adrenocortical cancer (ACC) cell line SW-13 (AID 1963989); settings: SW-13 ACC cells viability, CellTiter-Glo, 48 h; activity (max response): stronger effect = lower value; note: nearly all actives have a fitted effect of over 65% in size;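 for activity (max response): cells grown in serum-free medium with ITS supplement; % is set by controls: 0 for no effect and ±100 for the full control effect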
Method in brief: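 48 h treatment, SW-13 in ITS/DMEM serum-free; doses up to 46 uM; readout CellTiter-Glo luminescence; curve fit four-parameter logistic.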

[3] = Cellular viability qHTS for adrenocortical cancer (ACC) cell line NCI-H295R (AID 1963990); note: nearly all actives have a fitted effect of over 60% in size
Method in brief: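 Compound titrations (up to 46 uM final) are applied to NCI-H295R cultures for 48 h at 37C. Viable cell number is estimated by CellTiter-Glo signal, normalised to DMSO and doxorubicin controls.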
Potency is the fitted concentration of half-maximal effect.

In the case of `CC/C(=C(\c1ccccc1)c1ccc(OCCN(C)C)cc1)c1ccccc1`, the Potency [1] is reported as 10.8 µM (active) and 18.8 µM (active), the Potency [2] is reported as 6.31 µM (active) and the Potency [3] is reported as 11.2 µM (active) and 16.4 µM (active).

With `CC(=O)O/N=C1/C(c2c(O)[nH]c3cc(Br)ccc23)=Nc2ccccc21` the Potency [1] was 0.209 µM (active), the Potency [2] was 25.1 µM (active) and the Potency [3] was 15.8 µM (active).

With `CNCc1ccc(-c2cc(-c3nc(-c4ccc(S(=O)(=O)C(C)C)cc4)cnc3N)on2)cc1` the Potency [1] was 0.326 µM (active), the Potency [2] was 3.98 µM (active) and the Potency [3] was 0.316 µM (active).

In the case of `O=C1c2ccccc2CCc2ccccc21`, the Potency [1] is reported as “inactive”, the activity (max response) [2] is reported as 4.16% and the Potency [3] is reported as “inactive”.

In the case of `CC(C)(C)NC[C@H](O)COc1nsnc1N1CCOCC1`, the Potency [1] is reported as “inactive”, the activity (max response) [2] is reported as -5.85% and the Potency [3] is reported as “inactive”.

For `O=C(CCCCCCNC(=O)c1cnc(N(c2ccccc2)c2ccccc2Cl)nc1)NO`, the Potency [1] was 2.63 µM (active), the Potency [2] was 14.1 µM (active) and the Potency [3] was 11.2 µM (active).

For `O=C(Nc1ccc(Cl)cc1)Nc1ccc(Cl)c(C(F)(F)F)c1`, the Potency [1] was 7.5 µM (active), the Potency [2] was 2.91 µM (active) and the Potency [3] was 1.84 µM (active).

In the case of `Cc1ccccc1-n1nc(-c2c(-c3ccc(F)cc3)nn3c2NC[C@@H](CO)C3)ccc1=O`, the Potency [1] is reported as 2.91 µM (active), the activity (max response) [2] is reported as 12.4% and the Potency [3] is reported as “inactive”.

In the case of `C[C@@H](O)[C@H](N)C(=O)O`, the Potency [1] is reported as “inactive”, the activity (max response) [2] is reported as 12.2% and the Potency [3] is reported as “inactive”.

For `C[C@]12CCC(=O)C=C1[C@@H]1C[C@@H]1[C@H]1[C@@H]3[C@@H]4C[C@@H]4[C@@]4(CCC(=O)O4)[C@@]3(C)CC[C@@H]12`, the Potency [1] was 21.1 µM (active) and 18.6 µM (active), the activity (max response) [2] was -8.86% and -13.4% and the Potency [3] was “inactive”.
